# Results reported in PubChem BioAssay AID588690 (Broad Institute, 2011).
# Screen size: about 2,400 compounds; fewer than 10 were called active. Inconclusive results (about 1%) are left out. A selection follows. A number with no mark means an inactive call.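 The calls were made as follows: active = highest replicate activation at or above 34% and every replicate reaching that threshold; inconclusive = meets only one of the two criteria; inactive = meets neither criterion.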
# Molecular target: Protein FosB (Mus musculus) (UniProt P13346)
# Assay: activators of mouse delta FosB DNA binding, confirmation, biochemical, fluorescence polarization, TAMRA-CDK5 oligo, cherry-picked samples (AID 588690);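 also: higher polarization means more probe DNA bound by delta FosB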
# Settings: purified delta FosB, at 24.9 µM, stronger effect = higher value, normalised: neutral wells 0, positive control 100
# Chain of Protein FosB (Mus musculus) (P13346 whole entry, looked up): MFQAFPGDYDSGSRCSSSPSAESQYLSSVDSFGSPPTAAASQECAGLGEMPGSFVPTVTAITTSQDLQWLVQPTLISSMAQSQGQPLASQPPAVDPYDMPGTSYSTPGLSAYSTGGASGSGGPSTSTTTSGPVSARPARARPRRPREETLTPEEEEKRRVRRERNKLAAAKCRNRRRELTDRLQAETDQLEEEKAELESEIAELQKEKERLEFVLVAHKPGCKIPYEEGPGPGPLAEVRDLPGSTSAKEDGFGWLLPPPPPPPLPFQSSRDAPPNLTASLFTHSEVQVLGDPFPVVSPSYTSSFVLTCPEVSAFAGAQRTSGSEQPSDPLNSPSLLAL
row,Structure (SMILES),activation [%]
1,CN(CC(=O)Nc1ccc(Cl)cc1)C(=O)CNC(=O)c1ccc2ccccc2c1,6.82
2,C#CCOCCOCCOCCNc1nc(N2CCN(C(=O)C([C@@H](C)O)n3cc([C@@H](N)CCCCN)nn3)CC2)nc(N2CCN(C(=O)[C@H](CCCCN)n3cc(CN)nn3)CC2)n1 (stereo partly specified),-0.353
3,Cc1nn(Cc2ccc(Cl)cc2)c(Cl)c1/C=N/NC(=O)CNc1ccccc1F,1.57
4,Cc1ccc(C)c(NC(=O)C(OC(=O)c2ccc(C)s2)c2ccccc2)c1 (stereo unspecified),-0.981
5,Nc1nc(COC(=O)CCC(=O)c2ccc(Cl)cc2)nc(Nc2ccccc2)n1,0.207
6,COc1ccc(Cn2c(=S)[nH]c3cc(C(=O)N4CCCCC4)ccc3c2=O)cc1,-2.01
7,COc1ccc(-c2cc(=O)oc3cc(OC(C)C(=O)Nc4ccc(CN5CCOCC5)cc4)ccc23)cc1 (stereo unspecified),0.361
8,Cc1cc(NC(=O)CSc2nc3cc(Cl)ccc3c(=O)n2Cc2ccco2)no1,3.74
9,O=C(Nc1nc(-c2ccc(-c3ccccc3)cc2)cs1)c1cnccn1,5.91
10,O=C(Cn1nnc(-c2ccccc2)n1)NCc1ccc2c(c1)OCO2,5.36
11,Cc1sc2ncnc(N3CCC(C(=O)Nc4nc5ccc(Cl)cc5s4)CC3)c2c1C,5.08
12,CC(Sc1nc(-c2ccccc2)cc(C(F)(F)F)n1)C(=O)Nc1ccc2c(c1)OCO2 (stereo unspecified),0.405
13,COc1ccc2nc(/N=C(\N)NC(=O)Nc3ccccc3)nc(C)c2c1,-5.43
14,COc1ccc(-n2c(SCC(=O)Nc3sc4c(c3C#N)CCCC4)nnc2-c2ccc(O)cc2)cc1,2.22
15,O=C(Cc1nc2ccccc2[nH]c1=O)c1ccc(Cl)cc1,3.64
16,CCCCNC(=O)C(C)N(CCN(C)C)C(=O)CCCCCN1C(=O)NC(c2ccc(Cl)cc2)C(C(=O)OCc2ccccc2)=C1C (stereo unspecified),3.97
17,O=C(/C=C/c1ccc(F)cc1)NCCNC(=O)/C=C/c1ccc(F)cc1,5
18,COc1cccc(CNC(=O)c2nnn(CC(=O)Nc3cc(C)ccc3C)c2N)c1,0.657
19,CC(=O)Nc1ccc(NC(=O)C(NS(=O)(=O)c2ccc3c(c2)OCCO3)C(C)C)cc1 (stereo unspecified),2.35
20,COc1ccc(NS(=O)(=O)c2ccc(NC(=O)c3ccc(N(C)S(C)(=O)=O)cc3)cc2)cc1,-1.03
21,O=C(Nc1ccc2ccccc2c1)/C(=C/c1cccc(Br)c1)NC(=O)c1ccco1,5.71
